# Compounds with a hit are over-represented: about 19% of the library has one in this group of screens.
# DT40 TDP1 no CPT: qHTS for Inhibitors of human tyrosyl-DNA phosphodiesterase 1 (TDP1): qHTS in cells in absence of CPT. DT40 Tdp1-/- hTDP1 cells, no CPT, ATP luminescence, 48 h. Potency, µM (titrated, usually from 46.2 µM), for inactives: top-dose activity change, negative = growth inhibition, usual class: inhibitors. hit rate 15% among 420,000. AID 686978, 2013; note: potency is the fitted concentration of half-maximal effect; % is set by controls: 0 for no effect and ±100 for the full control effect; nearly all actives have a fitted effect of over 55% in size
#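 A cellular qHTS used chicken DT40 cells lacking endogenous Tdp1 but carrying stably transfected human TDP1. Compounds were applied without camptothecin, and cell growth kinetics were judged by ATP-dependent luminescence after ≥48 hr.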
# HepG2 tox: counter-screen for TGF-b inhibitors: cytotoxicity in HepG2 cells; HepG2 CAGA-GFP viability, ATP luminescence, 18 h; Potency, µM (series often up to 46.1 µM), inactives show top-dose activity change, negative = cytotoxicity, most hits filed as cytotoxic; hit rate 0.76% among 410,000; note: potency is the fitted concentration of half-maximal effect
#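 CellTiter-Glo luminescence gave cytotoxicity after 18 hours at 37 degrees C. The cells were HepG2 CAGA-GFP in 1% FBS DMEM, stimulated with 500 pg/mL TGF-beta after compound addition. %Activity was normalised to no-cell wells (complete cell-killing) and DMSO (no toxicity), and curves were fitted and classified.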
# IL-1B inflam inh: inhibitors of inflammasome signaling (IL-1 beta secretion) | hit rate 4.7% among 360,000 | THP-1 LPS/ATP IL-1B secretion, AlphaLISA, 16 h; hits give low values | activity change, % at 57.5 µM; in the data active = activity change below about -50%; inconclusive = mostly about -30% to -49%; note: % is set by controls: 0 for no effect and ±100 for the full control effect
#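 THP-1 cells pretreated 1 hr with compounds (up to 57.5 uM final), then stimulated with LPS (250 ng/mL final) plus ATP (1.25 mM final); secreted IL-1B measured by AlphaLISA after 16 hr, decreased signal indicating inhibition.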
# S-ASM inh: blocks human secretory acid sphingomyelinase; AID 504937; hit rate 0.006% among 340,000; P17405; placental ASM, HMU-PC fluorogenic substrate, 60 min; Potency, µM (titrated, usually from 57.5 µM), without a hit: top-dose activity change, negative = inhibition, hits mostly inhibitors; note: potency is the fitted concentration of half-maximal effect
# Target sequence (P17405 47-631 limits assumed): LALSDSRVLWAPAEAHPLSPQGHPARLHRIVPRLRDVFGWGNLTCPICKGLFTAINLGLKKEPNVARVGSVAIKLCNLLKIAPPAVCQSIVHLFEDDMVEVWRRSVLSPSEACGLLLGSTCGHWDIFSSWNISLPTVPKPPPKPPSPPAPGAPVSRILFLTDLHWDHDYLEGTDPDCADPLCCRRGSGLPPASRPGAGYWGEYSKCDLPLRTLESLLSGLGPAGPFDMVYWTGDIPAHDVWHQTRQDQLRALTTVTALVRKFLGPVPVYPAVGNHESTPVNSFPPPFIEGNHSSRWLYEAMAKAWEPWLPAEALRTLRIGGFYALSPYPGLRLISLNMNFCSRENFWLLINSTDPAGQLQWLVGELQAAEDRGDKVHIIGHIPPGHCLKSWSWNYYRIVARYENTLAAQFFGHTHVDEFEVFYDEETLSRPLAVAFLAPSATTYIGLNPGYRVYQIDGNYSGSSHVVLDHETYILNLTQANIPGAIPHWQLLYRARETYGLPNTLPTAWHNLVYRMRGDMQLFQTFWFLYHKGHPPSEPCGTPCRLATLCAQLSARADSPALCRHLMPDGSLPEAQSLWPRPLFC
#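 HMU-PC0 cleavage (9 uM final) by human placental ASM, 60 min at 37 °C following 10 min compound exposure at RT; stopped at pH 10, fluorescence Ex 386/Em 447 nm.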
# TGFb SMAD3 inh: inhibitors of TGF-b signaling; HepG2 CAGA-GFP TGF-b/SMAD3 reporter, GFP fluorescence, 18 h; TGF-beta stimulated, 500 pg/mL final; Potency, µM (titrated, usually from 46.1 µM), for the others: at the top dose activity, negative = inhibition, most hits filed as inhibitors; hit rate 1.2% among 410,000; AID 588855; note: potency is the fitted concentration of half-maximal effect; % is set by controls: 0 for no effect and ±100 for the full control effect; nearly all actives have a fitted effect of over 65% in size
#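 Read-out: total well GFP (ex488/em500-530) summed from mean per-cell fluorescence. Cells: HEPG2 CAGA-GFP, 1% FBS DMEM, 18 h at 37 degrees C with 500 pg/mL final TGF-beta. Unstimulated wells served as the full-inhibition control; stimulated DMSO wells = 0%.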
# TDP1 cell CPT: growth inhibition of DT40 Tdp1-/-;hTDP1 cells with camptothecin (screen for TDP1 inhibitors). chicken DT40 Tdp1-/-;hTDP1 cells + 20 nM CPT, ATP luminescence, 48 h. Potency, µM (doses to about 46.2 µM), for the others: top-dose activity change, negative = growth inhibition, usual class: inhibitors. hit rate 12% among 420,000; note: potency is the fitted concentration of half-maximal effect; % is set by controls: 0 for no effect and ±100 for the full control effect; nearly all actives have a fitted effect of over 55% in size
#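 Chicken DT40 Tdp1-/- cells complemented with human TDP1, 400 cells/well, exposed to compounds plus 20 nM camptothecin for at least 48 h at 37 C; viability read as ATP content by CellTiter-Glo luminescence.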
# Active calls of the source: *; i = inactive; ? = inconclusive; / = not tested or not shown; ! = a repeat was not active; [ ] = another dose, or the depositor's remark. Unless noted, calls come from the whole dose curve; as a rule, active = well fitted curve in the direction sought with a large enough effect; inconclusive = small, poorly fitted or top-dose-only effect, or another doubt; inactive = no such curve, though single readings can be large; an effect the other way counts as inactive or inconclusive.
SMILES,DT40 TDP1 no CPT,HepG2 tox,IL-1B inflam inh,S-ASM inh,TGFb SMAD3 inh,TDP1 cell CPT
Cc1onc(-c2ccc3c(c2)OCO3)c1-c1ccc2[nH]ccc2c1,16µM*,-13%,-57*,-2%,13µM*,18µM*
Cc1ccc(C)c(N2CCN(c3nc4ccccc4c(=O)n3-c3ccccc3)CC2)c1,9.2µM*,-2%,/,/,-12%,10µM*
C#CCN(C[C@@H]1[C@@H](OC(=O)NC2CC2)[C@@H](OC(=O)NC2CC2)CN(C(=O)OC(C)C)N1C(=O)OC(C)C)S(=O)(=O)c1ccc(C)cc1,16µM*,-7%,0,/,-11%,?
CCOc1ccc(N(CC)S(=O)(=O)N2CCCC(C(=O)Nc3ccc(OC)c(OC)c3)C2)cc1 (centres undefined),?,-22%,/,/,-26%,?
COc1ccc(/C(C)=N/N2C(=O)c3ccccc3NC2c2ccc(O)c(OC)c2)cc1 (centres undefined),-8%,-3%,-11,16%,0%,-18%
Cc1ccc(NC(=O)CCN2C(=O)c3ccccc3Sc3ncccc32)c(Cl)c1,18µM*,-26%,/,/,-29%,18µM*
CC(C)N1CCN(CC2COc3ccccc3O2)CC1 (centres undefined),-9%,14%,-4,6%,16%,0%
O=C(NC1CCCc2ccccc21)c1ccc2c(c1)sc1nc(-c3ccc(F)cc3)cn12 (centres undefined),?,-4%,/,/,?,?
C=CCn1c(SCC(=O)Nc2ccc(N3CCOCC3)cc2)nnc1-c1ccco1,-12%,-5%,15,0%,5%,0%
O=C(CSc1nn(-c2ccccc2)c(=S)s1)Nn1cnnc1,-1%,-2%,14,-2%,2%,0%
CC(=O)C[C@@H](O)CC(=O)[C@H]1OC(=O)CCCCCCCCc2ccccc21,?,-13%,-18,1%,-14%,-20%
O=S(=O)(c1ccc2ccccc2c1)N1CCN(S(=O)(=O)c2c(F)cccc2F)CC1,/,-6%,/,-3%,-28%,/
Cn1c(SCC(=O)c2ccc3c(c2)OCO3)nnc1C1COc2ccccc2O1 (centres undefined),16µM*,9%,7,-3%,27%,21µM*
CC(C)CC(=O)O/N=C1\C(=O)N(c2ccccc2)c2ccccc21,23µM*,-81%,-64*,0%,8%,21µM*
CSc1ccccc1NC(=O)CN(C)Cc1c(O)ccc2ccccc12,23µM*,-35%,-10,18%,?,?
Cc1ccccc1Cn1c2ccccc2c2cnn(CC(=O)NCc3cccc(Cl)c3)c(=O)c21,-103%,1%,/,/,5%,15µM*
CC(C)c1nnc(NC(=O)CCC(=O)NC2CCCc3ccccc32)s1 (centres undefined),15µM*,-5%,44,5%,0%,?
COC(=O)[C@]12CCCCC=C1N(Cc1ccc(Cl)cc1Cl)C(=O)[C@H](CC(=O)N1CCCC1)C2,?,/,0,/,/,?
S=c1nc2ccccc2c2nc(-c3ccccc3Cl)[nH]n12,3.7µM*,-27%,36,-1%,?,3.3µM*
O=c1oc2ccccc2nc1/C=C(\O)c1ccc(Br)cc1,?,-4%,3,1%,-4%,?
FC(F)(F)c1cnc(NNC(=S)Nc2ccccc2Cl)c(Cl)c1,18µM*,-49%,-52*,3%,7.1µM*,?
CCn1c(=O)c2cc(C(=O)NCCCN(C)Cc3ccccc3)sc2c2ccccc21,?,-105%,/,/,?,?
Fc1ccccc1-c1nc2ccccc2[nH]1,-21%,-22%,-2,-3%,0%,-6%
CCCCCCCn1c(NC(=O)CC)nc2ccccc21,21µM*,6%,/,1%,?,?
COC(=O)c1ccccc1NC(=O)c1cnc(Nc2ccc(OC)cc2)c2ccccc12,9.2µM*,-22%,/,/,-2%,23µM*
SMILES,DT40 TDP1 no CPT,HepG2 tox,IL-1B inflam inh,S-ASM inh,TGFb SMAD3 inh,TDP1 cell CPT
CCOC(=O)COc1cc(N)c(Cl)cc1Cl,-5%,1%,-53*,-2%,?,-1%
CCc1ccccc1-n1nnc(-c2nsc(NC(=O)c3ccc(C)c(C)c3)n2)c1C,18µM*,-40%,/,/,10µM*,?
Cc1ccc(F)cc1-c1nc(NCC2CC2)nc2ccsc12,?,1%,-18,/,12%,?
Cc1ccccc1CSc1nc(-c2cccc(F)c2)nc2c1Cc1c(CO)cnc(C)c1O2,-10%,1%,/,/,-12%,-8%
COc1cc(OC)cc(C(=O)NCC2Cc3cccc(-c4nc(C)cnc4C)c3O2)c1 (centres undefined),-13%,/,/,/,/,-3%[9.04 µM]
CCCn1c(SCC(=O)Nc2cc(C)on2)nc2c1c(=O)n(C)c(=O)n2C,-32%,-15%,10,-1%,?,-27%
Cc1c2cnn(CC(=O)NC(C)C)c(=O)c2c(C)n1Cc1ccccc1Cl,?,-24%,/,/,?,?
Nc1ncnc2c1ncn2[C@@H]1O[C@H](CO)C[C@H]1O,7.3µM*,-24%,-19,4%,-28%,8.2µM*
CC(C)CC1Nc2ncnc(N3CCN(c4ccccn4)CC3)c2N(Cc2ccccc2)C1=O (centres undefined),?,7%,-56*!,4%,-5%,?
C=CCc1cc(OC)ccc1OCCOCCN1CCc2ccccc2C1,?,-25%,?,-1%,?,?
COc1ccc(-n2nc(C(=O)N3CCN(c4cccc(C)c4C)CC3)c3c4ccccc4n(C)c3c2=O)cc1Cl,-10%,-20%,/,/,-24%,11%
CC1(C)Cc2c(sc(NC(=O)C(=O)N3CCN(CCO)CC3)c2C(N)=O)CO1,-10%,-9%,13,-10%,6%,23%
COc1ccc(-n2c(CCc3ccccc3)nnc2SCC(=O)NCc2ccccc2)cc1,?,-22%,-52*,-1%,-4%,?

# Screens (PubChem BioAssay)
